In PubChem BioAssay (EPA / NIEHS):
Activity calls are given as the source filed them. How the source made its calls: active means hit-call score of the fitted dose curve at least 0.9, where 1 is the maximum; inactive means score below 0.9.

test: ATG_RORE_CIS: Attagene CIS-FACTORIAL HepG2 Assay for human RAR-related Orphan Receptor Element (RORE) (AID 2282959); conditions: HepG2 Attagene cis-factorial RORE reporter, mRNA; actives raise or lower the signal
Description: ATG_CIS is a cell-based, multiplexed-readout assay that uses HepG2, a human liver cell line, with measurements taken at 24 hours after chemical dosing in a 24-well plate.ATG_RORE_CIS is one of 52 assay component(s) measured or calculated from the ATG_CIS assay. It is designed to make measurements of mRNA induction, a form of inducible reporter, as detected with fluorescence intensity signals by Reverse transcription polymerase chain reaction (RT-PCR) and Capillary electrophoresis technology.Data from the assay component ATG_RORE_CIS was analyzed into 1 assay endpoint. This assay endpoint, ATG_RORE_CIS, was analyzed with bidirectional fitting relative to DMSO as the negative control and baseline of activity. Using a type of inducible reporter, measures of mRNA for gain or loss-of-signal activity can be used to understand the reporter gene at the transcription factor-level as they relate to the gene RORA and RORB and RORC. Furthermore, this assay endpoint can be referred to as a primary readout, because this assay has produced multiple assay endpoints where this one serves a reporter gene function. To generalize the intended target to other relatable targets, this assay endpoint is annotated to the nuclear receptor intended target family, where the subfamily is orphan.
Human liver HepG2 cells are transiently transfected with multiple reporter transcription units (MRTUs) in 6-well plates using FuGene 6 reagent (Roche; 3 ml FuGene/1 mg DNA). The MRTU constructs are regulated by a cis-regulating element (promoter). […] A major difference between the CIS and TRANS system is that in CIS activities of endogenous TFs are measured, whereas the TRANS assay evaluates changes in activities of exogenous, chimeric NR-Gal4 proteins. […] At the end of 24 hour incubation, total RNA was isolated using TriZol reagent (Invitrogen). The isolated RNA is then reverse-transcribed using oligo(dT) primer and Mo-MLV reverse transcriptase (Invitrogen) with DNAse I (Ambion) treatment for 30 min. The one-tenth of the produced cDNA was amplified by PCR using Taq DNA polymerase (Invitrogen) and two reporter sequence-specific primers. The PCR products were fluorescently labeled by primer extension with 6-arboxyfluorescein (6-FAM) 5'-labeled reporter sequence-specific primer (2 min at 95 C, 20 s at 68 C and 10 min at 72 C) and these products were digested with 5U of HpaI (New England Biolabs) for 2h at 37 C. The fragments were purified using Qiaquick PCR columns (Qiagen), analyzed on an ABI 3130xL genetic analyzer (Applied Biosystems) with peak positions identified by using a set of X-rhodamine (ROX)-labeled MapMarker1000 molecular weight standards (BioVentures). The raw capillary electrophoresis data was processed using Attagraph software (Attagene).

| SMILES | outcome |
| --- | --- |
| CCc1cccc(C)c1N | inactive |
| O=C(O)CC(C(=O)O)S(=O)(=O)O (stereo not given) | inactive |
| COC(=O)c1ccccc1C | inactive |
| CC(C)COC(=O)CC(C(=O)OCC(C)C)S(=O)(=O)O (stereo not given) | inactive |
| CCc1occc(=O)c1O | inactive |
| CC1C(C)(C)C2=C(C(=O)CCC2)C1(C)C (stereo not given) | inactive |
| c1ccc2sc(SSN3CCOCC3)nc2c1 | inactive |
| C=Cc1ccc(OC(C)=O)cc1 | inactive |
| O=C(C=Cc1ccccc1)OCCc1ccccc1 | inactive |
| CC(C)(C)C1CCC(=O)CC1 | inactive |
| CN(C)Cc1cc(CN(C)C)c(O)c(CN(C)C)c1 | inactive |
| CCCCCCOC(=O)CCCCC(=O)OCCCCCC | inactive |
| CCCCC(=O)O | inactive |
| O=C(O)c1cc(O)c2ccccc2c1O | inactive |
| CCOC(=O)C1=NN(c2ccc(Cl)cc2Cl)C(C)(C(=O)OCC)C1 (stereo not given) | inactive |
| C=C(C)C1CC=C(C)C(OC(C)=O)C1 (stereo not given) | inactive |
| CCCCNS(=O)(=O)c1ccccc1 | inactive |
| NC(=O)Nc1ccccc1 | inactive |
| CC(C)OC(=O)c1ccccc1 | inactive |
| CC(C)(O)Cc1ccccc1 | inactive |

| SMILES | outcome |
| --- | --- |
| CCCCCCCCC(CO)CCCCCC (stereo not given) | inactive |
| CC=C(C)C(C)=O | inactive |
| CCCCCCCO | inactive |
| COc1cc(C)ccc1O | inactive |
| c1ccc(Nc2cccc3ccccc23)cc1 | inactive |
| O=C(O)CCCC(=O)O | inactive |
| CC(C)C(=O)OCCOc1ccccc1 | inactive |
| CCCC(CC)c1ccccc1 (stereo not given) | inactive |
| Nc1ccc(O)c([N+](=O)[O-])c1 | inactive |
| CC(C)c1ccc2ncccc2c1 | inactive |
| CC/C=C\CCOC(=O)c1ccccc1O | inactive |
| CCC[Si](OC)(OC)OC | inactive |
| Fc1ccc(Br)cc1 | inactive |
| CCCCCCO | inactive |
| CCCCCCCOC(=O)c1ccc(O)cc1 | inactive |
| O=C(O)C1CCC(C(=O)O)CC1 (stereo not given) | inactive |
| COc1cc(O)c(C(=O)c2ccccc2)cc1S(=O)(=O)O | inactive |
| Clc1cccnc1 | inactive |
| CC1=NN(c2ccc(S(=O)(=O)O)cc2)C(=O)C1N=Nc1ccccc1 (stereo not given) | inactive |
| CCCCOC(=O)CCC(C)=O | inactive |
